# Reference: PubChem BioAssay AID2073 (Sanford-Burnham Center for Chemical Genomics, 2009)
# “And” between values parts separate entries of the source, which are not always exact repeats. Equal values may be shown once. Hit rate of the full screen: of about 290,000 compounds, about 570 (0.2%) were called active. About 1% were inconclusive and are not listed. Cut-off read from the data, not from the text of the source: active = inhibition mostly above about 51% (no sharp cut-off); inconclusive = no clear call, values can overlap the other calls; inactive = mostly below about 53%. Only a selection was taken, and actives are over-represented in it overall.
# Biological target: Voltage-dependent N-type calcium channel subunit alpha-1B (Homo sapiens) (UniProt Q00975)
# Assay: disruptors of CaV2.2 binding to Mint1 – biochemical, HTRF (AID 2073)
# Conditions: HTRF protein-protein interaction, Mint1-CaV2.2, at 20 µM, stronger effect = higher value
# [1] = measured here: average of repeat tests
# Sequence of Voltage-dependent N-type calcium channel subunit alpha-1B (Homo sapiens) (Q00975 whole entry, looked up): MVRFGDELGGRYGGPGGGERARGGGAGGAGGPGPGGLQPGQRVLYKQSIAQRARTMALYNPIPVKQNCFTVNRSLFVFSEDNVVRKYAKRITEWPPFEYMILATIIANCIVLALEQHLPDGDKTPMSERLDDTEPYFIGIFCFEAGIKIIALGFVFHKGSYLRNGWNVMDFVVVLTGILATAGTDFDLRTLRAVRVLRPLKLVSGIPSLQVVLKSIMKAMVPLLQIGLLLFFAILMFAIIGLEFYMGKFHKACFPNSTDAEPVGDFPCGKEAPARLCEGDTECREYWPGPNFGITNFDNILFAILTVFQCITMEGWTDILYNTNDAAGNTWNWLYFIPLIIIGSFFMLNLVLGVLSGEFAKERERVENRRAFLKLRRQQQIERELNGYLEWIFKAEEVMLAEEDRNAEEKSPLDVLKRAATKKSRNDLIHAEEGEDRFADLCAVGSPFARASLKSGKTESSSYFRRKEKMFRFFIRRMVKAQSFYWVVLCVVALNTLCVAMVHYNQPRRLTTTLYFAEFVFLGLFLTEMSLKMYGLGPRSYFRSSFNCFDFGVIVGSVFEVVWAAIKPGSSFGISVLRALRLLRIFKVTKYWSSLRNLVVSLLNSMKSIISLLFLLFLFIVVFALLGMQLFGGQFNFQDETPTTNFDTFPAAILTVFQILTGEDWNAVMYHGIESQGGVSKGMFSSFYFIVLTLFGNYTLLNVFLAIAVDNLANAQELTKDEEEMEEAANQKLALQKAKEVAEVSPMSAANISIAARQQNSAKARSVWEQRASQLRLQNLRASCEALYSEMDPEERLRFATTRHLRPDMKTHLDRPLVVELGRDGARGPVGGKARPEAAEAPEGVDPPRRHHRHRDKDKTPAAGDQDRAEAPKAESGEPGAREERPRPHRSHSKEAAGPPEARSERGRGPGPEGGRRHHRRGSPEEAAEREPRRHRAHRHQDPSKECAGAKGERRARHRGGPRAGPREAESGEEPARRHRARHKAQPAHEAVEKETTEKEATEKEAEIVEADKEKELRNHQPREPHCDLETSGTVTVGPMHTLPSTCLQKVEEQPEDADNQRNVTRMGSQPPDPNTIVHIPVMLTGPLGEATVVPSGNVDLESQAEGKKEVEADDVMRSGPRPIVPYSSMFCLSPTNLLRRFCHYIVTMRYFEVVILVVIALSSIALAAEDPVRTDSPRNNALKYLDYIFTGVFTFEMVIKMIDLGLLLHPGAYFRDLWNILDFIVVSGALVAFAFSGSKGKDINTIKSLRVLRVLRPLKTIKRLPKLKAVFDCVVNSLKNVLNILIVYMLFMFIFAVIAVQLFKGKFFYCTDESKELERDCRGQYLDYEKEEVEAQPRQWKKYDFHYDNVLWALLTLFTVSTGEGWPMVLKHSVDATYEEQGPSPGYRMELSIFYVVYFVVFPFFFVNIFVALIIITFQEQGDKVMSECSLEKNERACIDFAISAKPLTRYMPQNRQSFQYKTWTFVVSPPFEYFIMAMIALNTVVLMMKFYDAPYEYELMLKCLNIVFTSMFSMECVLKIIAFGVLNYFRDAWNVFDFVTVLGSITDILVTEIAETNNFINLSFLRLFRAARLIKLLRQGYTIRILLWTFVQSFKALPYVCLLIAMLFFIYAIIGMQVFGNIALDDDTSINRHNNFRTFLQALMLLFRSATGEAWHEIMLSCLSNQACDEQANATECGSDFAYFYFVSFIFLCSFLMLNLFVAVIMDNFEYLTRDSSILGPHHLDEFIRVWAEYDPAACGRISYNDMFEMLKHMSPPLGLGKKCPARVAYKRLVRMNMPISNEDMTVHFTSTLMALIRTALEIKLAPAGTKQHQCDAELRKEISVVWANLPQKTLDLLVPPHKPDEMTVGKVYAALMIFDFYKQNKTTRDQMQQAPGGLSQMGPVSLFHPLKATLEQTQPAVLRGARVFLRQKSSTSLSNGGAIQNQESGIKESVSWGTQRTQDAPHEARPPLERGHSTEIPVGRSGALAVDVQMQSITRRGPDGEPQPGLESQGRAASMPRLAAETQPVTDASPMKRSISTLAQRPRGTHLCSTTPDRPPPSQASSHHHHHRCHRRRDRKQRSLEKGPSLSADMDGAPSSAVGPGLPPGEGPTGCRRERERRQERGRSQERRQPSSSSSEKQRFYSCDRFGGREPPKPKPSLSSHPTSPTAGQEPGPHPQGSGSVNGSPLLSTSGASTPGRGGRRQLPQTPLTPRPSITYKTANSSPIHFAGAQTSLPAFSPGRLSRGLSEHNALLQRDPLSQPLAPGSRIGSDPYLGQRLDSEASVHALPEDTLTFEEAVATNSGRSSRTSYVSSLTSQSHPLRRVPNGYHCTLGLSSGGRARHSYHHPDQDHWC
SMILES,inhibition,inhibition [1]
COc1ccc(C2CC(=O)N3CN(c4ccccc4F)CSC3=C2C#N)cc1OC (stereo not given),79.9% (inactive),38.6%
COc1ccc(N2C(=O)c3cc4ccccc4cc3C2=O)cc1,4.4% (inactive),
CCn1ncc(-c2ccnc3cc(C(=O)O)nn23)c1C,67.9% (active),
CN(C(=S)Nc1ccc(Oc2ccccc2)cc1)c1ccc(O)cc1,11% (inactive),
O=S(=O)(Nc1cc(Sc2cccc3cccnc23)c(O)c2ccccc12)c1ccc(F)cc1,-17% (inactive),
CCn1ccnc1CN(C)C(=O)c1ccc(OC2CCN(CCc3ccccc3)CC2)cc1,6.5% (inactive),
COCCNC(=O)c1cccc(Nc2nc(-c3ccccc3)c3cc(Cl)ccc3n2)c1,54.5% (active),
Cc1ccc2c(COC(=O)c3ccc(NC(=O)CC#N)cc3)cc(=O)oc2c1C,57.8% (inactive),36.4%
COc1cc(/C=C/c2ccc3c(Br)cc(Br)c(O)c3n2)ccc1O,56.6% (active),
Nc1nnnn1/N=C/c1ccccc1OCc1ccc(Cl)cc1,0.5% (inactive),
CNc1ccc(Br)cc(C(=O)/C=C/c2cccc(Cl)c2Cl)c1=O,41.9% (inactive),
N#Cc1c(C(F)(F)F)cc(C2CC2)[nH]c1=O,6.1% (inactive),
Cc1nc2ncccn2c1-c1csc(Nc2ccc(O)cc2)n1,25% (inactive),
CCN1CCCC1CNC(=O)c1cc2c(C)nc3ccccc3c2o1 (stereo not given),5.2% (inactive),
O=c1oc2ccccc2c2oc3cc(O)c(O)cc3c12,20% (inactive),
COc1ccc(NC(=O)c2cc3c(CO)cnc(C)c3oc2=Nc2cccc(F)c2)c(OC)c1,11.2% (inactive),
Cc1nn(C)c(C)c1CS(=O)(=O)c1ccccc1,-4% (inactive),
N#Cc1c(N)sc2c1CCN(CCc1ccccc1)C2,3.3% (inactive),
O=C(CC1C(=O)NCCN1Cc1cccc(F)c1)NCCCOc1cccnc1 (stereo not given),0.9% (inactive),
COC(=O)N/N=C/c1cc(N=Nc2ccccc2)ccc1O,23.6% (inactive),
COc1ccc(N2C(=O)C(Cl)=C(Oc3cccc(OC)c3)C2=O)cc1,56.7% (active),
Cc1ccc2c(CN3CCN(Cc4ccccc4)CC3)cc(=O)oc2c1C,6.6% (inactive),
CCOC(=O)N1CCC(C(=O)NNC(=O)c2ccc(Cl)cc2Cl)CC1,6.9% (inactive),
Cc1ccc2nc(NC(=O)CN3CCOCC3)sc2c1,-0.6% (inactive),

SMILES,inhibition,inhibition [1]
CC(C)Oc1ccc(/C=C/C(=O)NCC2COc3ccccc3O2)cc1 (stereo not given),-5% (inactive),
NC(=O)CCC(NS(=O)(=O)c1ccc(Cl)cc1)C(=O)NCc1ccccc1 (stereo not given),-16.2% (inactive),
Cc1ccc(C(=O)N/N=C/c2c(O)ccc3ccccc23)cn1,14.1% (inactive),
O=C(O)c1ccc(-c2ccc(/C=c3/sc4nc5ccccc5n4c3=O)o2)cc1Cl,28.8% (inactive),
CC(/C=N/NC(=O)c1cc(-c2ccc(Cl)cc2)nc2ccccc12)=C\c1ccco1,37.8% (inactive),
O=C(Cn1c(=O)sc2ccccc21)Nc1ccc(S(=O)(=O)N2CCCCC2)cc1,18% (inactive),
Cn1nnc2cc(NC(=O)N3CCN(c4ccccn4)CC3)ccc21,-0.5% (inactive),
N#Cc1c(-c2ccco2)cc(-c2ccccc2)[nH]c1=O,48.2% (inactive),
COc1ccc2oc(=Nc3ccccc3)c(-c3nc4ccccc4[nH]3)cc2c1,37.9% (inactive),
Cc1cc(C)cc(Nc2nc(-c3ccc(S(=O)(=O)N4CCCC4)cc3)cs2)c1,67.2% (active),
O=C1c2ccccc2C(=O)N1OCc1c(F)cccc1Cl,16.6% (inactive),
Cc1nn(Cc2noc(C(=O)NCCc3ccccn3)n2)c(C)c1Br,7.3% (inactive),
COc1ccc(C2=CC(c3c(C)nn(-c4ccccc4)c3Cl)n3nnnc3N2)cc1OC (stereo not given),24.3% (inactive),
COc1cccc(C(=O)NC2CC3CCCC(C2)N3CC(=O)Nc2ccccc2)c1 (stereo not given),55% (active),
Cc1ccc(Nc2nc(-c3ccc(C)cc3)c(CC(=O)O)s2)cc1,14.4% (inactive),
Cc1cc(-c2csc(NC(=O)c3ccc(C#N)cc3)n2)c(C)n1Cc1ccccc1,31.3% (inactive),
COCCn1c(SCc2cccnc2)nnc1-c1c[nH]c2ccccc12,-0.4% (inactive),
O=C1/C(=C/c2cccc(Br)c2)SC(=S)N1/N=C/c1cc([N+](=O)[O-])ccc1O,-2.1% (inactive),
Cc1nc2ccc(NC(=O)N3CCCCC3)cc2nc1C,40.3% (inactive),
CCOC(=O)c1ccc(N2C(=O)CC(C(=O)OC)=C2C)cc1,3.2% (inactive),
COc1cccc(-c2nn(-c3ccccc3)cc2C(=O)O)c1,1.6% (inactive),
Cc1cc(OCC(O)CN2CCCC2)ccc1C(C)C (stereo not given),-5.6% (inactive),
Cc1ccccc1OCC(=O)OC(C(=O)c1ccccc1)c1ccccc1 (stereo not given),12.2% (inactive),
COc1ccc(OC)c(C(=O)NC(CC(N)=O)c2ccc(NCC3CC3)c([N+](=O)[O-])c2)c1 (stereo not given),-4.2% (inactive),

SMILES,inhibition,inhibition [1]
Cc1c(CC(=O)NCC(=O)NCC(=O)O)c(=O)oc2cc3c(cc12)CCC(C)(C)O3,16.3% (inactive),
CCc1nc(NCCN2CCOCC2)c(C#N)c2c1CCCC2,9.8% (inactive),
Cc1[nH]n(-c2ccccc2)c(=S)c1C=Nc1cccc([N+](=O)[O-])c1,34.3% (inactive),
O=C(O)CCCCC1SCC2NC(=O)NC21 (stereo not given),8.5% (inactive) and -9.5% (inactive),
O=C(NNc1nc(-c2ccc(F)cc2)cs1)c1ccccc1,71.1% (active),
Cc1ccc(C)c(NC(=O)CSc2nc3ccc(N4C(=O)c5ccccc5C4=O)cc3s2)c1,-0.7% (inactive),
CN(Cc1ccccc1F)C(=O)c1ccccc1Sc1ccccc1C#N,-14.5% (inactive),
COc1cc2c(cc1NC(=O)C(C)OC(=O)c1ccc(S(=O)(=O)Nc3ccccc3Cl)cc1)oc1ccccc12 (stereo not given),56.6% (active),
CCCCOc1ccc(Cl)cc1CSc1nnc(C)n1N,-4.8% (inactive),
COc1ccc(-n2nc(C(=O)NCC(=O)NCCCN3CC(C)CC(C)C3)c3ccccc3c2=O)cc1 (stereo not given),3.3% (inactive),
COc1ccc(C(=O)/C=C/C(=O)N(CC(=O)NC2CCCCC2)Cc2ccc(F)cc2)c(O)c1,37.7% (inactive),
COCCCN=C1NN=C(c2cc(C)n(Cc3ccco3)c2C)CS1,24.8% (inactive),
OCc1ccccc1N=c1ssnc1Cl,9.9% (inactive),
Cc1ccc(C(=O)O)cc1-c1ccc(/C=C2\SC(=O)N(CC(=O)Nc3ccccc3)C2=O)o1,24% (inactive),
CCOC(=O)c1ccc(N2C(=O)c3n[nH]c(C)c3C2c2ccco2)cc1 (stereo not given),-2.1% (inactive),
Cc1ccc(CNC(=O)CN2C(=O)NC(C)(c3ccccc3Cl)C2=O)cc1 (stereo not given),6.8% (inactive),
CCn1cc(-c2ccnc3cc(C(=O)O)nn23)c(C)n1,39.6% (inactive),
CCc1nnc(NC(=O)C2CC(=O)N(c3ccc4c(c3)OCCO4)C2)s1 (stereo not given),3% (inactive),
CC1=CC(=C(C#N)C#N)C=C(C)N1Cc1ccccc1,-8.3% (inactive),
CCc1ccccc1NS(=O)(=O)c1cccc2nsnc12,4.2% (inactive),
NS(=O)(=O)c1ccc(N=Nc2c(O)ccc3ccccc23)cc1,64.4% (active),
O=C(c1ccc2nc(-c3ccco3)c(-c3ccco3)nc2c1)N1CCN(c2ccccc2)CC1,47.9% (inactive),
O=C(O)C1Nc2c(C(F)(F)F)ccc(Cl)c2C2C=CCC12 (stereo not given),7.3% (inactive),
CCC(=O)N1CCc2cc(S(=O)(=O)CCC(=O)Nc3ccc(OC)c(OC)c3)ccc21,5.3% (inactive),

SMILES,inhibition,inhibition [1]
O=C(NC1=C(Nc2ccc(Cl)cc2)C(=O)c2ccccc2C1=O)c1ccccc1,-10.9% (inactive),
Cc1ccc(Nc2nc(-c3c(C)nc4ncccn34)cs2)cc1,7.5% (inactive),
Cc1ccc(C(=O)c2ccccc2C(=O)OCC(=O)NC(C)(C)C)cc1,-3.7% (inactive),
CN1CCN(S(=O)(=O)c2ccc(Cl)cc2)CC1,5.7% (inactive),
CCc1ccccc1NC(=S)NC1CC2CCC(C1)N2Cc1ccc(F)cc1 (stereo not given),-9.8% (inactive),
O=C(Nc1ccc2c(c1)nc1n2CCN(C2CCCCC2)C1)c1ccco1,57.2% (active),
CN(C(=S)Nc1ccc(SC(F)F)cc1)c1ccc(O)cc1,56.1% (active),
O=S1(=O)CCC(n2nccc2-c2ccccc2)C1 (stereo not given),-2.9% (inactive),
CCOC(=O)/C(C#N)=C/c1cccc(F)c1,15.3% (inactive),
O=C(O)C(O)c1ccco1 (stereo not given),65.3% (active),
CSc1cccc(NC(=O)C2CCN(C(=O)c3ccccc3C)CC2)c1,3.1% (inactive),
COc1ccccc1OCC(=O)N/N=C/C=C/c1ccc([N+](=O)[O-])o1,54.5% (active),
Cc1cc2nc3c(=O)n(Cc4ccccc4)c(=O)[nH]c3nc2cc1N,55.1% (active),
CCCCN(C)C(=O)c1c[nH]c2ccc(S(=O)(=O)N3CCOCC3)cc2c1=O,24.6% (inactive),
O=c1oc2c(CN3CCN(CCO)CC3)c(O)ccc2cc1-c1ccccn1,30.4% (inactive),
N#CC1=C(N)Nc2ncnn2C1c1ccc([N+](=O)[O-])cc1 (stereo not given),-11.4% (inactive),
C/C(CC(=O)Nc1ccc2c(c1)OCCO2)=N\NC(=O)COc1ccccc1,1.2% (inactive),
Cc1cc2ccccn2c1C(=O)c1ccc(N/N=C/c2ccc(C(=O)O)cc2)c([N+](=O)[O-])c1,69.4% (active),
Cc1ccsc1/C=C/C1=Cc2c(sc(NC(=O)CSc3n[nH]c(N)n3)c2C#N)C(C)(C)C1,20.6% (inactive),
COC(=O)C1=C(C)NC(C)=C(C(=O)OC)C1c1cc2cc(C)ccc2[nH]c1=O,17.4% (inactive),
Cc1cc(C)c(NC(=O)CSc2nc3ccc(N4C(=O)c5ccccc5C4=O)cc3s2)c(C)c1,55.2% (active),
